The text below walks through data of PubChem BioAssay (Tox21).

Results filed as inconclusive are left out. Entries that show only a call come without a potency. Calls of active or inactive are those of the source. Calls come from the whole dose curve.

The nature of this test: qHTS assay to identify small molecule agonists or antagonists of the thyroid stimulating hormone receptor (TSHR) signaling pathway - wild type cell line counter screen (AID 1259384). To be noted: HEK293 wild type, cAMP HTRF counter-screen; series mostly up to 92.4 µM. The gist of the method: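 Wild-type Hek293 cells, 800/well, 18 h at 37C, then compound with Ro20-1724 for 30 min RT. cAMP by HTRF (cAMP-d2/anti-cAMP cryptate), 1 h RT, fluorescence read. 15 concentrations, triplicates.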
In the case of `ClCC(Cl)CCl`, the Potency result was “inactive”.
On to `N#Cc1nn(-c2c(Cl)cc(C(F)(F)F)cc2Cl)c(N)c1S(=O)C(F)(F)F` (configuration not stated), for which the Potency result was “inactive”.
With `O=[N+]([O-])c1ccc(Cl)c([N+](=O)[O-])c1`, the Potency result is “inactive”.
Take `CCCCSP(=O)(SCCCC)SCCCC`: the Potency result was “inactive”.
As to `O=[N+]([O-])c1ccc(Nc2ccccc2)cc1`, the Potency result was “inactive”.
Consider `CCCCOCCOC(C)=O`, for which the Potency result is “inactive”.
On to `CC(C)(O)C#N`, for which the Potency entry is “inactive”.
For the molecule `c1ccc(C2CO2)cc1` (configuration not stated), the Potency entry was “inactive”.
Consider `O=C(O)CF`, for which the Potency entry was “inactive”.
Regarding `CC1(C)Cc2cccc(O)c2O1`, the Potency result is “inactive”.
As to `Clc1cccc(C(Cl)(Cl)Cl)n1`, the Potency result was “inactive”.
As to `Clc1cccc(Cl)c1`, the Potency result was “inactive”.
Turning to `COP(=S)(OC)SCn1nnc2ccccc2c1=O`, the Potency entry is “inactive”.
Turning to `Clc1ccc(C(Cl)(Cl)Cl)cc1`, the Potency entry is “inactive”.
Regarding `CC1CC(=O)O1` (configuration not stated), the Potency entry was “inactive”.
The result for `O=S(=O)(O)C(F)(F)C(F)(F)C(F)(F)C(F)(F)C(F)(F)C(F)(F)C(F)(F)C(F)(F)F` reads “inactive”.
Take `COc1ccc(O)c(C(C)(C)C)c1`: the Potency result was “inactive”.
For the molecule `CCCCCCCC[N+](C)(CCCCCCCC)CCCCCCCC`, the Potency result is “inactive”.
Consider `CC(C)(O)C(=O)Nc1ccc([N+](=O)[O-])c(C(F)(F)F)c1`, for which the Potency result was “inactive”.
The result for `C[C@]12CCC(=O)C=C1CC[C@@H]1[C@@H]2CC[C@@]2(C)[C@H]1CC[C@]2(C)O` reads “inactive”; that for `CCOP(=S)(OCC)SCSC(C)(C)C`, “inactive”.
In the case of `CC1=C(C(=O)Nc2ccccc2)SCCO1`, the Potency entry is “inactive”.
With `O=NN1CCOCC1`, the Potency result is “inactive”.
As for `CNC(=S)S`, the Potency result is “inactive”.
Consider `C[N+](C)(C)C`, for which the Potency entry is “inactive”.
Turning to `CCCCOCC1CO1` (configuration not stated), the Potency result is “inactive”.
As for `CCCCC(C#N)(Cn1cncn1)c1ccc(Cl)cc1` (configuration not stated), the Potency entry was “inactive”.
